PAFAH1B2 FP inh – PAFAH1B2 enzyme inhibitors, primary screen, biochemical, fluorescence polarization, human. inhibition, % at 3.39 µM. 1.2% of 340,000 active. Platelet-activating factor acetylhydrolase IB subunit alpha2 (Homo sapiens), P68402. recombinant PAFAH1B2, FP-rhodamine activity probe. AID 492953, 2010;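 active = inhibition above the mean of all tested compounds plus 3 SD, cut at about 24% in these data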;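 also: 0% = enzyme with DMSO and 100% = wells lacking PAFAH1B2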
Target sequence (P68402 whole entry, looked up): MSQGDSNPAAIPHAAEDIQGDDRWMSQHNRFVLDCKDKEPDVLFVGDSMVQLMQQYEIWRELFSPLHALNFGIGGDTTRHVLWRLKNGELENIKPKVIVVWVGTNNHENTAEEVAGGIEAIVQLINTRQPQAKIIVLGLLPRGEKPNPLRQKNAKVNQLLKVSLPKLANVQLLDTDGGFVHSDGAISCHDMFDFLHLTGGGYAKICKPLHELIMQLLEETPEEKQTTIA
PAFAH2 inh – PAFAH2 enzyme inhibitors, primary screen, biochemical, fluorescence polarization, human; inhibition, % at 3.39 µM; Platelet-activating factor acetylhydrolase 2, cytoplasmic (Homo sapiens), Q99487; recombinant PAFAH2, FP-rhodamine activity probe; 0.99% of 340,000 active;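 active = inhibition above the mean over all tested compounds plus 3 SD, cut at about 30% in these data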;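 also: inhibitors block probe labeling of enzyme so polarization drops; 0% = enzyme with DMSO and 100% = wells lacking PAFAH2 protein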
ZTA DNA inh – counter-screen for EBNA-1 inhibitors: inhibitors of Epstein-Barr virus ZTA; 0.15% of 320,000 active; ZTA-DNA binding, fluorescence polarization; inhibition, % at 11 µM; in the data active = inhibition above about 33%
PAFAH1B3 inh – PAFAH1B3 enzyme inhibitors, primary screen, biochemical, fluorescence polarization, human. inhibition, % at 3.39 µM. Platelet-activating factor acetylhydrolase IB subunit alpha1 (Homo sapiens), Q15102. recombinant PAFAH1B3, FP-rhodamine probe. 0.28% of 340,000 active;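 active = inhibition above the screen-wide average of all tested compounds plus 3 SD, cut at about 25% in these data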;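 also: 0% = enzyme with DMSO only and 100% = wells lacking PAFAH1B3 protein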
Target sequence (Q15102 whole entry, looked up): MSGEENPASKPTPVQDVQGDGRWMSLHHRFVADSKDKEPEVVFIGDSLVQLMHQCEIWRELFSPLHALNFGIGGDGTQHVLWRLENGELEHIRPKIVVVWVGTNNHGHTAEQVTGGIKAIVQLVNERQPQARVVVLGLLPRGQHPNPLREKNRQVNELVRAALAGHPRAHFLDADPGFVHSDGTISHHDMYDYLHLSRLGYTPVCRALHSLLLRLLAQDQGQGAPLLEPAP
EBNA-1 inhibitor – EBNA-1 DNA-binding inhibitors, primary screen, biochemical, fluorescence polarization | inhibition, % at 14.8 µM | 0.34% of 300,000 active | AID 1950, 2009; in the data active = inhibition above about 28%
rCAG RNA binder – binders of r(CAG) RNA repeats, primary screen, biochemical, fluorescence. 1.3% of 370,000 active. inhibition, % at 3 µM. r(CAG) RNA repeat, TO-PRO-1 dye displacement fluorescence;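 active = inhibition above the plate cutoff, the mean of all test compounds on that plate plus 3 SD, cut at about 35% in these data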;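 also: 0% = DMSO alone and 100% = 100 µM mitoxantrone as full dye displacement; higher means more dye released from RNA so lower well fluorescence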
Starred values were filed as active, the others as inactive. Shown are actives, neighbours in structure and some others; about 2.9% of the full set was active somewhere.

What do the screens show for `CC(NC(=O)COC(=O)c1cccnc1Cl)C12CC3CC(CC(C3)C1)C2` (stereo unspecified)?
PAFAH1B2 FP inh: 51*; PAFAH2 inh: 45*; PAFAH1B3 inh: 2; rCAG RNA binder: 0

Results for O=C(O)c1cc(NS(=O)(=O)c2cccs2)cc(NS(=O)(=O)c2cccs2)c1 ?
PAFAH1B2 FP inh: 25*; PAFAH2 inh: 11; ZTA DNA inh: 13; PAFAH1B3 inh: 3; rCAG RNA binder: 2

Results for NC(=O)C1CCCN(S(=O)(=O)c2ccc(Br)cc2)C1 (stereo unspecified) ?
PAFAH1B2 FP inh: 28*; PAFAH2 inh: 15; ZTA DNA inh: -10; PAFAH1B3 inh: 3; EBNA-1 inhibitor: 2; rCAG RNA binder: -1

Results for COC(=O)[C@]12C[C@H](CC(=O)NCc3cccc(C(F)(F)F)c3)C(=O)N(Cc3ccc(Cl)cc3Cl)C1=C[C@H](C(C)(C)C)O[C@@H]2C ?
rCAG RNA binder: 3

What do the screens show for `O=C(/C=C\c1cn(-c2ccccc2)nc1-c1ccccc1)Nc1nccs1`?
PAFAH1B2 FP inh: -5; PAFAH2 inh: -16; ZTA DNA inh: -5; PAFAH1B3 inh: -5; EBNA-1 inhibitor: 8; rCAG RNA binder: 5

Results for CN(C(=O)COC(=O)c1ccc(Cl)c(S(=O)(=O)NCc2ccccc2)c1)C1CCS(=O)(=O)C1 (stereo unspecified) ?
PAFAH1B2 FP inh: 34*; PAFAH2 inh: 5; PAFAH1B3 inh: 1; rCAG RNA binder: 4

What do the screens show for `CCn1c(C)nc2cc(C(=O)NNC(=O)c3ccc(C)cc3)ccc21`?
PAFAH1B2 FP inh: 3; PAFAH2 inh: -4; ZTA DNA inh: 12; PAFAH1B3 inh: -6; rCAG RNA binder: 5

What do the screens show for `COc1ccc2c(c1)CN1C(=O)N(CC(C)C)S(=O)(=O)CC21` (stereo unspecified)?
rCAG RNA binder: 4

How did CCSc1nnc(-c2ccccc2NC(=O)CC)c(=O)[nH]1 do in these assays?
PAFAH1B2 FP inh: 5; PAFAH2 inh: 3; ZTA DNA inh: 7; PAFAH1B3 inh: -1; EBNA-1 inhibitor: -15; rCAG RNA binder: -3

How did O=C(CCn1nnc(-c2cccs2)n1)N1CCCC1 do in these assays?
rCAG RNA binder: -1

What do the screens show for `COc1ccc(-n2c(SCC(=O)Nc3cccc4ccccc34)nnc2-c2ccco2)cc1`?
rCAG RNA binder: 6

What do the screens show for `CSC[C@H](NC(=O)COc1cc2c(c3oc(=O)c(C)c(C)c13)CCC(C)(C)O2)C(=O)O`?
PAFAH1B2 FP inh: 5; PAFAH2 inh: 72*; ZTA DNA inh: 1; PAFAH1B3 inh: -5; EBNA-1 inhibitor: -9; rCAG RNA binder: 24

What do the screens show for `O=C(CCc1ccc(O)cc1)c1c(O)cc(O)cc1O`?
PAFAH1B2 FP inh: 31*; PAFAH2 inh: -11; ZTA DNA inh: -3; PAFAH1B3 inh: 0; EBNA-1 inhibitor: -7; rCAG RNA binder: 6

Results for CCNc1ccc(Br)cc(C(=O)/C=C/c2c(Cl)cccc2Cl)c1=O ?
PAFAH1B2 FP inh: 1; PAFAH2 inh: 36*; ZTA DNA inh: -4; PAFAH1B3 inh: 6; EBNA-1 inhibitor: -1

Results for COc1cc([C@@H]2CC=C(C(=O)O)[C@H](c3ccccc3F)N2S(=O)(=O)c2ccc(C)cc2)cc(OC)c1OC ?
PAFAH1B2 FP inh: -3; PAFAH2 inh: 0; ZTA DNA inh: 16; PAFAH1B3 inh: 5; EBNA-1 inhibitor: 7; rCAG RNA binder: 27

How did O=C(O)c1cccc2cccc(-c3c4ccc(=O)c(O)c-4oc4c(O)c(O)ccc34)c12 do in these assays?
PAFAH1B2 FP inh: 62*; PAFAH2 inh: 69*; PAFAH1B3 inh: 66*; rCAG RNA binder: 92*

How did Cc1nc(NC(=O)c2ccco2)sc1-c1csc(Nc2ccc(Cl)cc2Cl)n1 do in these assays?
PAFAH1B2 FP inh: 5; PAFAH2 inh: 13; ZTA DNA inh: 2; PAFAH1B3 inh: 13; EBNA-1 inhibitor: 8; rCAG RNA binder: 48*

Results for Cc1cccc(OCC(=O)Nc2nnc(S(=O)(=O)N3CCC(C)CC3)s2)c1 ?
PAFAH1B2 FP inh: 27*; PAFAH2 inh: 1; ZTA DNA inh: 8; PAFAH1B3 inh: 4; EBNA-1 inhibitor: 9; rCAG RNA binder: 20

What do the screens show for `CCOC(=O)[C@@]12CN(C(=O)OC(C)(C)C)CC=C1N(Cc1ccc(OC)cc1)C(=O)[C@H]2CC(=O)NCc1cccc2ccccc12`?
rCAG RNA binder: 8

How did CCCCCn1c(NC(=O)c2ccco2)c(S(=O)(=O)c2ccc(C)cc2)c2nc3ccccc3nc21 do in these assays?
PAFAH1B2 FP inh: 30*; PAFAH2 inh: 42*; ZTA DNA inh: 13; PAFAH1B3 inh: 57*; EBNA-1 inhibitor: 3; rCAG RNA binder: 18

Results for O=C(O)CSc1nc2sc3c(c2c(=O)n1-c1ccccc1)CCC3 ?
PAFAH1B2 FP inh: 3; PAFAH2 inh: 2; ZTA DNA inh: 0; PAFAH1B3 inh: 2; EBNA-1 inhibitor: 4; rCAG RNA binder: 6

What do the screens show for `O=S1(=O)c2ccc(N3CCN(Cc4ccccc4F)CC3)cc2Oc2ccccc2CN1Cc1cn(Cc2cccc(F)c2)nn1`?
rCAG RNA binder: 17

What do the screens show for `C#CCOCCOCCOCCNc1nc(N2CCN(C(=O)CCCCCCCCCCNC(=O)[C@H](CCCN=C(N)N)n3cc(C[C@@H](C)CC)nn3)CC2)nc(N2CCN(C(=O)CCCCCCCCCCNC(=O)[C@@H]([C@H](C)CC)n3cc(CCCCCN)nn3)CC2)n1`?
ZTA DNA inh: 161*; EBNA-1 inhibitor: 1

How did CCOC(=O)[C@]12CCCC=C1N(Cc1ccc(OC)cc1)C(=O)[C@@H]2CC(=O)NCc1ccc(OC)c(OC)c1 do in these assays?
rCAG RNA binder: 0

Results for O=C(Nc1ccc(Cl)cc1)[C@@H]1[C@@H]2C(=O)N(c3ccc4ccccc4c3)C(=O)[C@@H]2[C@H]2C=CC=NN21 ?
PAFAH1B2 FP inh: 4; PAFAH2 inh: 33*; ZTA DNA inh: 0; PAFAH1B3 inh: 4; EBNA-1 inhibitor: -8; rCAG RNA binder: 33

Results for CCc1nnn2c1Cn1c3ccccc3c(=O)n1[C@@H](C(C)C)C2 ?
rCAG RNA binder: -1

Results for Cc1cc(N2C(=O)C(O)=C(C(=O)c3cc4ccccc4o3)C2c2ccc([N+](=O)[O-])cc2)no1 (stereo unspecified) ?
PAFAH1B2 FP inh: 1; PAFAH2 inh: 10; ZTA DNA inh: 15; PAFAH1B3 inh: 4; EBNA-1 inhibitor: 14; rCAG RNA binder: 46*

What do the screens show for `N#CC12COC3(CCCCC3C1(C#N)C#N)OC2=N` (stereo unspecified)?
PAFAH1B2 FP inh: 20; PAFAH2 inh: 38*; ZTA DNA inh: -9; PAFAH1B3 inh: 35*; EBNA-1 inhibitor: -2; rCAG RNA binder: -16

What do the screens show for `Nc1cccc2c(O)cc(S(=O)(=O)O)cc12`?
PAFAH1B2 FP inh: 71*; PAFAH2 inh: 67*; PAFAH1B3 inh: 77*

How did COC(=O)[C@H](C(C)C)N(Cc1cn(Cc2ccccc2)nn1)S(=O)(=O)c1ccccc1Br do in these assays?
rCAG RNA binder: -1

Screening data: PubChem, The Scripps Research Institute Molecular Screening Center
